# Source: ChEMBL document CHEMBL1961873, “Compounds: GSK PKIS; Assays: Nanosyn kinase panel” (2012)
# Where “and” joins values, the source holds several entries; their conditions need not be identical. Equal entries are not always repeated.
# Legend:
# [1] = molecular target: T1, Tyrosine-protein kinase ITK/TSK (Homo sapiens) (UniProt Q08881); settings: at 1 µM;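 also: values are mean percent inhibition of ITK from the GSK PKIS screen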
# T1 sequence (whole entry): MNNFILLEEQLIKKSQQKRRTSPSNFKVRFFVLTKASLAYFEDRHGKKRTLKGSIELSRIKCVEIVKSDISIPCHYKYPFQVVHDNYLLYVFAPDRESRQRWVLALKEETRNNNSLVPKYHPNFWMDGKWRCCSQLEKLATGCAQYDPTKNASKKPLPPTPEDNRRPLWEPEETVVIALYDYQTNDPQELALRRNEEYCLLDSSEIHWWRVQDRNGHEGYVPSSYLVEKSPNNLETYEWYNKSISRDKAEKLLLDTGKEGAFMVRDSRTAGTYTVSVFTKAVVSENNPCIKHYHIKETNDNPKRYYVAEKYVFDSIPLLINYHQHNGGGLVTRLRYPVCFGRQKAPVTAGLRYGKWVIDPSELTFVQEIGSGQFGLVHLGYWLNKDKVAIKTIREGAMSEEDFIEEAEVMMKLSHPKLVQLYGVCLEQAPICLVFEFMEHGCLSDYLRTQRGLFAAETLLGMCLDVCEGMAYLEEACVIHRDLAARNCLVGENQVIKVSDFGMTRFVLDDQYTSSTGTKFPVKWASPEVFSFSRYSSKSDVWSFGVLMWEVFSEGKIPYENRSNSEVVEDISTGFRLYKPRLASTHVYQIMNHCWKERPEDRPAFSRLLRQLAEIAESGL
# [2] = molecular target: Tyrosine-protein kinase JAK1 (Homo sapiens) (UniProt P23458); settings: at 0.1 µM
# Sequence of Tyrosine-protein kinase JAK1 (Homo sapiens) (P23458 whole entry): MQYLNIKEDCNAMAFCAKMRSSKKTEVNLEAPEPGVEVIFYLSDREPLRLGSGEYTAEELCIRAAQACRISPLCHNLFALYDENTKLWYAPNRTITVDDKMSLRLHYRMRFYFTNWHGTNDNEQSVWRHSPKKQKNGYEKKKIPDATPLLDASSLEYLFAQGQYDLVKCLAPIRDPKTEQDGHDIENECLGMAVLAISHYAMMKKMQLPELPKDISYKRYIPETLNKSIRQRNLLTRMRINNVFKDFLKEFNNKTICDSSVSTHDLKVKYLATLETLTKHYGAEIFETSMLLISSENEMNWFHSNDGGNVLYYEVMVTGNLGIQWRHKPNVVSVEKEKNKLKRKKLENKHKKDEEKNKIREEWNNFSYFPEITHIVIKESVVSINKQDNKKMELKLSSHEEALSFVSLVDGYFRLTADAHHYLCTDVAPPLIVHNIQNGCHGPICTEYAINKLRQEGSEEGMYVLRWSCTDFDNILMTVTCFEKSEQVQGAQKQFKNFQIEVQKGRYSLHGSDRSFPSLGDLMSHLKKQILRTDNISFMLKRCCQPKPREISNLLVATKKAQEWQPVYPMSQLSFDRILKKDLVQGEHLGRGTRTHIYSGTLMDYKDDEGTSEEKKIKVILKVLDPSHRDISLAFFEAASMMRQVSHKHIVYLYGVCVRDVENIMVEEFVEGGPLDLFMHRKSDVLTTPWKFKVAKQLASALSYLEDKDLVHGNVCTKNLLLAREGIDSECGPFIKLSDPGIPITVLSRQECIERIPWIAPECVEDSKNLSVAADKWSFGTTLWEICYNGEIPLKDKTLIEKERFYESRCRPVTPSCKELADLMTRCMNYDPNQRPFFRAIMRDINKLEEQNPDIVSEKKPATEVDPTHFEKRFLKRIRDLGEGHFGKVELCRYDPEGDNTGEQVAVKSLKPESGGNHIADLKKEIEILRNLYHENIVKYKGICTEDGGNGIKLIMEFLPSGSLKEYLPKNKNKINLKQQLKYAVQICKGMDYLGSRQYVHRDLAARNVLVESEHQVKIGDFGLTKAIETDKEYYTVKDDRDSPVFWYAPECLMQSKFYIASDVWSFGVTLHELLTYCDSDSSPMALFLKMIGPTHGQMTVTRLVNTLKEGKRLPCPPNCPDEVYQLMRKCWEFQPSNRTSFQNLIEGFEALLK
# [3] = molecular target: Tyrosine-protein kinase JAK1 (Homo sapiens) (UniProt P23458); settings: at 1 µM
# [4] = molecular target: Tyrosine-protein kinase JAK2 (Homo sapiens) (UniProt O60674); settings: at 0.1 µM
# Sequence of Tyrosine-protein kinase JAK2 (Homo sapiens) (O60674 whole entry): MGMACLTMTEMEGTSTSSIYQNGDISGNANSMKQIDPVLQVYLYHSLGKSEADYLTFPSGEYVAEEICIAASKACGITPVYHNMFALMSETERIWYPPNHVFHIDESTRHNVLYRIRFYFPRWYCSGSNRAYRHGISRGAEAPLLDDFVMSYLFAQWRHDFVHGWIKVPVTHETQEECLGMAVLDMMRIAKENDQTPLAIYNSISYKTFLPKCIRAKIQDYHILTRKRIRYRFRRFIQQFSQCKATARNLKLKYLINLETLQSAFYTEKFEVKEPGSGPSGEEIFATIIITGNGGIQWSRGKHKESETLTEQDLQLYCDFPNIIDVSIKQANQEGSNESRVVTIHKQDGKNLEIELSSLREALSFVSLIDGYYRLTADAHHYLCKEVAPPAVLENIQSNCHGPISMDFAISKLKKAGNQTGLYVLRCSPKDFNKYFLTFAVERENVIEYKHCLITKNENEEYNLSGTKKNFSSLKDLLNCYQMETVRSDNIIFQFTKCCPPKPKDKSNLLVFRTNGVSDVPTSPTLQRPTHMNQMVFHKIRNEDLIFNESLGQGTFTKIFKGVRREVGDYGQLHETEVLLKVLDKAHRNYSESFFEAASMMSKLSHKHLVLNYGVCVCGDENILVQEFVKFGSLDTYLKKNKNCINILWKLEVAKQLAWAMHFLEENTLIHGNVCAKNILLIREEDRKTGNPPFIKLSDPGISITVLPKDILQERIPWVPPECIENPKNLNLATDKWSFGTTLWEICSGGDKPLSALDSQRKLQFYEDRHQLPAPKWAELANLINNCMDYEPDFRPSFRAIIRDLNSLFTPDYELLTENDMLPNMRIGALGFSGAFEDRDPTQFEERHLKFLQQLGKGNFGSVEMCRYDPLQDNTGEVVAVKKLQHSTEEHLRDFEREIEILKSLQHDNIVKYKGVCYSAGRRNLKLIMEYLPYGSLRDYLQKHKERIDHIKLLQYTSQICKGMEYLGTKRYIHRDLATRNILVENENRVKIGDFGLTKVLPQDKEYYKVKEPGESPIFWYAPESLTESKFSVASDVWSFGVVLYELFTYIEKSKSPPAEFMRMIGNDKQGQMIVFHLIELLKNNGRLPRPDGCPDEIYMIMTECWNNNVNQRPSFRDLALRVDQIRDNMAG
# [5] = molecular target: Tyrosine-protein kinase JAK2 (Homo sapiens) (UniProt O60674); settings: at 1 µM
# [6] = molecular target: T2, Tyrosine-protein kinase JAK3 (Homo sapiens) (UniProt P52333); settings: at 0.1 µM
# T2 sequence (whole entry): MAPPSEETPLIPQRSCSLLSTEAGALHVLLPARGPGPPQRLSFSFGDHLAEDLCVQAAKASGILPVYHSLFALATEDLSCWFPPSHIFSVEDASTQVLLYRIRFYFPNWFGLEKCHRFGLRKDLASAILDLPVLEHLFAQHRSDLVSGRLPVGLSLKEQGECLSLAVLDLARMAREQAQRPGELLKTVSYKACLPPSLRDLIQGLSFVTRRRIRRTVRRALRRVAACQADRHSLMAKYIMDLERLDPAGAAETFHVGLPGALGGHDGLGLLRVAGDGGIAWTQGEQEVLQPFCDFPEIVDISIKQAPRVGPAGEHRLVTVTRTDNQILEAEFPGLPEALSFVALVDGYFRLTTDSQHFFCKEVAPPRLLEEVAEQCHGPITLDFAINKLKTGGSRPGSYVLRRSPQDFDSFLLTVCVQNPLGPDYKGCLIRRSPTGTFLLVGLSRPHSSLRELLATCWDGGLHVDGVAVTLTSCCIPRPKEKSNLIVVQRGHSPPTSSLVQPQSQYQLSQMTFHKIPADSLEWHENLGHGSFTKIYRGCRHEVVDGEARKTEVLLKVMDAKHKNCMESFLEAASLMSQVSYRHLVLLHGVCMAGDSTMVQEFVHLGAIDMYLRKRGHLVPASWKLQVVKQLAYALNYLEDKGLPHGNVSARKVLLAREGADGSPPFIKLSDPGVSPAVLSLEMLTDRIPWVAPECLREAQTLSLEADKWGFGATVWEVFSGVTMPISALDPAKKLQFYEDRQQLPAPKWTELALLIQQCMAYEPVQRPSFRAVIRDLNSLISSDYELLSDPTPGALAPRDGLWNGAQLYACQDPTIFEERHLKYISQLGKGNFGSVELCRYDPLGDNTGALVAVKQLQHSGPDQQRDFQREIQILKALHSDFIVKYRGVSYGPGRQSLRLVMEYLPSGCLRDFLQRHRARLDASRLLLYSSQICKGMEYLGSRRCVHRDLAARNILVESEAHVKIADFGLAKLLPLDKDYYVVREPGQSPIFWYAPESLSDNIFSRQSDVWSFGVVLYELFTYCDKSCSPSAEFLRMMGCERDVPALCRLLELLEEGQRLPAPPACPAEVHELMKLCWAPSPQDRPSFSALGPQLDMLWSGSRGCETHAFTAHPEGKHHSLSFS
# [7] = molecular target: T2, Tyrosine-protein kinase JAK3 (Homo sapiens); settings: at 1 µM
# [8] = molecular target: Vascular endothelial growth factor receptor 2 (Homo sapiens) (UniProt P35968); settings: at 0.1 µM
# Sequence of Vascular endothelial growth factor receptor 2 (Homo sapiens) (P35968 whole entry): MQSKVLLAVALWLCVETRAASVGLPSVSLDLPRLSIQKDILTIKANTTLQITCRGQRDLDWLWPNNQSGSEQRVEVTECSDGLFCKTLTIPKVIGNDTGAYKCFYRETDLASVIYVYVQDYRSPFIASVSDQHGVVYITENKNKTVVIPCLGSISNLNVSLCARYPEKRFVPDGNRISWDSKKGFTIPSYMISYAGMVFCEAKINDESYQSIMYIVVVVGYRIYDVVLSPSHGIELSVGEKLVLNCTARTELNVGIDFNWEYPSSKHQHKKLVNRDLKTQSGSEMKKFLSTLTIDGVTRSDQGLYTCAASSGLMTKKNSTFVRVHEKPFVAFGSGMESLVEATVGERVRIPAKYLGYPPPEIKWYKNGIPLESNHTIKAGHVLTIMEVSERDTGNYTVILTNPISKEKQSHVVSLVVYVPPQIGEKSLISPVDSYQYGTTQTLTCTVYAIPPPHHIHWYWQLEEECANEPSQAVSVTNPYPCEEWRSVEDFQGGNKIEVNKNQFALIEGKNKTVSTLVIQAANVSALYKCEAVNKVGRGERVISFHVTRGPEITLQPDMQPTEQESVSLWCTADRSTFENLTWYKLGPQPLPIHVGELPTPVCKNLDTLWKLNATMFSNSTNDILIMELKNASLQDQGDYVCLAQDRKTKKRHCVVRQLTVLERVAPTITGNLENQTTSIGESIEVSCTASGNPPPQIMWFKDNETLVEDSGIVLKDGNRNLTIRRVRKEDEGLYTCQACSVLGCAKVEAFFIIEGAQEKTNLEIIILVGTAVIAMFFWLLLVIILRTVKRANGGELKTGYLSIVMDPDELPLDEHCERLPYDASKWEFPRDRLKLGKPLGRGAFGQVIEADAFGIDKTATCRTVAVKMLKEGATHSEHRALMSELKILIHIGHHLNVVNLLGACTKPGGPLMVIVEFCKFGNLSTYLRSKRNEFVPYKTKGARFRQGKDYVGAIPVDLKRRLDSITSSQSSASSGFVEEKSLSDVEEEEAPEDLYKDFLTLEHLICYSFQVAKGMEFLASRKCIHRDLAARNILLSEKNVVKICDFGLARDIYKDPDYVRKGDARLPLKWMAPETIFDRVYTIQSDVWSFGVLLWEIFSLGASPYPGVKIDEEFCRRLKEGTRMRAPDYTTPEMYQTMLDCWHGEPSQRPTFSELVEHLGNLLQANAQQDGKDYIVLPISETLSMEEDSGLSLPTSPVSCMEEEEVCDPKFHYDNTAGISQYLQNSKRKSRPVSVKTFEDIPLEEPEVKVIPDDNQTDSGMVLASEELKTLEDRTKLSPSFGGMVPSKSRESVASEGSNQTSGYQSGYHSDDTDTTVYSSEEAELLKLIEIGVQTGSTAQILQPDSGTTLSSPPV
# [9] = molecular target: Vascular endothelial growth factor receptor 2 (Homo sapiens) (UniProt P35968); settings: at 1 µM
# [10] = molecular target: Mast/stem cell growth factor receptor Kit (Homo sapiens) (UniProt P10721); settings: at 0.1 µM;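 also: values are mean inhibition of KIT, from the GSK PKIS dataset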
# Sequence of Mast/stem cell growth factor receptor Kit (Homo sapiens) (P10721 whole entry): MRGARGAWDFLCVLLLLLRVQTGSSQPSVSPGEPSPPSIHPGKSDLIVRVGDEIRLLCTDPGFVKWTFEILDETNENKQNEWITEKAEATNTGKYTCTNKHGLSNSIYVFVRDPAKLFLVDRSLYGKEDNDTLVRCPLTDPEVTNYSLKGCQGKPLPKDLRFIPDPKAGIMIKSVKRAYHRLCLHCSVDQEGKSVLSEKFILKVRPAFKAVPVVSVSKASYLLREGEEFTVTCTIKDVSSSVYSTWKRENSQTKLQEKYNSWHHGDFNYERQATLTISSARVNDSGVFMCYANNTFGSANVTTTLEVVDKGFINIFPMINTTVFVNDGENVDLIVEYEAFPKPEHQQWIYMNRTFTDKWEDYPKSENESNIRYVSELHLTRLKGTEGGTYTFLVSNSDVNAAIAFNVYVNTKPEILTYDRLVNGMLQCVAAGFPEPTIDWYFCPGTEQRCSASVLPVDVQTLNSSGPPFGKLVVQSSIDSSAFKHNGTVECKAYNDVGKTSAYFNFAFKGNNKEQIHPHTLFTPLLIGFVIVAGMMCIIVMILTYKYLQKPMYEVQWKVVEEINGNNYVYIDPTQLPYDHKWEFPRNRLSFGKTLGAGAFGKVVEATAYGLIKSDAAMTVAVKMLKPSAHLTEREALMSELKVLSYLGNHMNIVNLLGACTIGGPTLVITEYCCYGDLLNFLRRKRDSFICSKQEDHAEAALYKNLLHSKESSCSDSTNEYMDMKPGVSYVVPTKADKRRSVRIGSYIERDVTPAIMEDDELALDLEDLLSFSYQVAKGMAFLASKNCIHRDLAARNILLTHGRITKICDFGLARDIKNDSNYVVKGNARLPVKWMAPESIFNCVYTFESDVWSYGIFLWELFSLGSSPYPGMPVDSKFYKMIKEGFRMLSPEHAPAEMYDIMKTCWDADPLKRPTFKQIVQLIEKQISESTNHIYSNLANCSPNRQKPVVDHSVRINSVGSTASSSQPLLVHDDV
SMILES,inhibition [1],inhibition [2],inhibition [3],inhibition [4],inhibition [5],inhibition [6],inhibition [7],inhibition [8],inhibition [9],inhibition [10]
O=C(O[C@H]1CN[C@H](C#Cc2cc3ncnc(Nc4ccc(OCc5cccc(F)c5)c(Cl)c4)c3s2)C1)N1CCOCC1,2.04%,5.13%,13.7%,0.79%,1.3%,-0.56%,-2.5%,2.63%,7.79%,5.01%
O=C1Nc2ccccc2/C1=C1\CCc2cc(O)ccc21,14.6%,3.42%,12.7%,1.74%,3.79%,-0.09%,13.3%,10.5%,37.8%,66.3%
Nc1nccc(-c2c(-c3ccc(F)cc3)ncn2C2CCNCC2)n1,-0.06% and 1.58%,-5.03% and -2.79%,1.1% and 3.47%,-1.85% and 0.8%,-1.57% and 1.93%,0.47% and 0.86%,2.72% and 2.66%,-2.27% and 1.08%,2.47% and 2.78%,-3.74% and 1.54%
Fc1ccc(Nc2nccc(-c3c(-c4ccc(C(F)(F)F)cc4)nn4ncccc34)n2)cc1F,2.42%,2.03%,0.13%,1.44%,2.24%,-1.12%,0.59%,5.73%,7.03%,4.14%
NS(=O)(=O)c1ccc(N/N=C2\C(=O)Nc3ccc(C(=O)NCc4ccncc4)cc32)cc1,3.12%,3.77%,9.66%,0.74%,1.38%,-0.81%,6.2%,7.35%,34.5%,4.44%
CCOc1ccc2c(-c3ccnc(Nc4cc(OC)cc(C(F)(F)F)c4)n3)cnn2n1,1.63%,-2.13%,6.23%,1.22%,5.38%,0.66%,9.24%,4.19%,19.1%,7.32%
Cn1c(-c2nonc2N)nc2cnccc21,1.68%,4.75%,2.08%,1.45%,1.42%,-1.06%,-0.29%,4.81%,12.2%,4.67%
Nc1nonc1-c1nc2cnccc2n1C1CC1,1.67% and -2.42%,0.26% and 0.62%,-0.07% and 3.24%,0.87% and 1.12%,3.76% and 0.55%,4.13% and -4.12%,4.66% and -3.11%,14.3% and 13.8%,54.2% and 52%,4.06% and 2.58%
CCS(=O)(=O)c1ccc(OC)c(Nc2ncc(-c3cccc(F)c3)o2)c1,6.38%,7.39%,10.4%,3.25%,2.43%,-1.97%,0.45%,46.8%,77%,74.7%
COc1ccc(Nc2ncc(-c3ccccc3)o2)cc1OC,3.7%,0.7%,7.81%,1.09%,3.43%,0.88%,10.7%,10.6%,44.2%,79.1%
CS(=O)(=O)Nc1ccc(-c2cc(-c3ccccc3)cc(C(N)=O)c2N)cc1,0.76%,0.16%,2.62%,0.9%,3.86%,-0.01%,0.58%,1.74%,4.53%,3.8%
CNC(=O)c1sc(-n2cnc3cc(OC)c(OC)cc32)cc1OCc1ccccc1C(F)(F)F,3.59%,0.71%,7.26%,-0.02%,0.52%,-2.82%,-0.34%,4.23%,12.4%,4.06%
Nc1ncnc2occ(-c3ccc(NC(=O)Nc4cc(C(F)(F)F)ccc4F)cc3)c12,7.9% and 3.04%,-0.01% and -6.67%,8.18% and -2.37%,2.05% and -0.57%,18.8% and 7.54%,-0.84% and 0.28%,1.36% and 1%,63.8% and 54%,71.1% and 78.2%,90.2% and 85.7%
CNC(=O)c1cncc(/C=C/c2ccccc2C)c1,2.59%,6.31%,12.7%,1.48%,1.45%,-0.66%,0.49%,4.29%,7.71%,5.02%
CNC(=O)c1ncccc1Nc1nc(Nc2cc3c(cc2OC)CCCN3C(=O)CN(C)C)nc2[nH]ccc12,2.8%,4.62%,-0.74%,1.24%,1.63%,2.81%,0.89%,4.97%,5.02%,5.24%
CN(c1ccc(NC(=O)NCCN2CCOCC2)cc1)c1ccnc(Nc2ccc(CS(C)(=O)=O)cc2)n1,9.06%,3.28%,15%,0.02%,9.94%,-0.77%,7.15%,7.07%,34.8%,60.2%

SMILES,inhibition [1],inhibition [2],inhibition [3],inhibition [4],inhibition [5],inhibition [6],inhibition [7],inhibition [8],inhibition [9],inhibition [10]
NS(=O)(=O)c1ccc(N/N=C2\C(=O)Nc3cccc(CCc4ccncc4)c32)cc1,2.79%,-0.35%,1.96%,0.5%,1.19%,0.74%,5.91%,19.6%,46.7%,27%
CCS(=O)(=O)c1ccc(OC)c(Nc2ncc(-c3cccc(C(C)=O)c3)o2)c1,2.71%,0.61%,6.56%,0.16%,1.8%,-1.13%,1.72%,16.4%,58.9%,19.7%
CC(C)c1ccc(-c2cc(-c3c[nH]nc3-c3ccccn3)ccn2)cc1,1.69%,-1.37%,1.1%,0.74%,0.23%,0.23%,0.8%,9.43%,32.4%,0.6%
CC1=C(C(=O)Nc2ccc3[nH]nc(C)c3c2)C(c2ccc(C(F)(F)F)cc2)CC(=O)N1 (stereo not given),7.86%,38.5%,70.7%,31.1%,82.4%,15.6%,68.8%,5.36%,11%,2.41%
COc1cc(N2CCN(C(C)C)CC2)ccc1Nc1nc(Nc2cccc(F)c2C(=O)O)c2cc[nH]c2n1,5.92%,4.17%,8.87%,6.66%,2.37%,-1.39%,0.51%,4.67%,6.45%,2.86%
CN(C)CCNC(=O)Nc1ccc(N(C)c2ccnc(Nc3ccc(CS(C)(=O)=O)cc3)n2)cc1,3.84%,3.89%,-1.93%,1.46%,3.2%,-1.47%,-0.17%,7.04%,18.9%,13.9%
COC(=O)Nc1nc2ccc(Oc3ccc(NC(=O)Nc4cc(C(F)(F)F)ccc4F)cc3)cc2s1,2.72%,0.07%,9.06%,1.98%,7.31%,-0.26%,0.75%,69.8%,85.1%,17.9%
COc1ccc2ncn(-c3cc(O[C@H](C)c4ccccc4C(F)(F)F)c(C(N)=O)s3)c2c1,1.39%,-0.98%,5.43%,1.01%,-1.12%,0.5%,6.44%,2.92%,14.1%,-1.6%
COc1cc(Nc2ncc(-c3ccccc3)o2)cc(OC)c1,3.63%,-0.99%,5.5%,2.04%,1.78%,-3.48%,-1.92%,6.74%,19.3%,78.5%
CS(=O)(=O)CCNCc1ccc(-c2ccc3ncnc(Nc4ccc(OCc5cccc(C(F)(F)F)c5)cc4)c3c2)o1,1.4%,1.68%,1.38%,4.27%,3.35%,-1.49%,0.32%,5.19%,11%,4.53%
N#Cc1ccc2c(-c3ccnc(NC4CC4)n3)c(-c3ccc(F)cc3)nn2c1,0.51%,0.46%,0.31%,-0.51%,-0.42%,-1.62%,-1.11%,1.86%,14.6%,3.02%
Cc1ccc(-c2cc3c(NC(=O)C4CC4)ncnc3o2)cc1,2.63%,2.29%,1.7%,2.06%,2.55%,-0.9%,2.42%,6.12%,13.4%,8.72%
COc1ccc(-c2nn3ncccc3c2-c2ccnc(Nc3ccc(F)c(F)c3)n2)cc1,3.13%,3.71%,14.6%,0.73%,1.18%,-1.36%,0.8%,6.9%,20.6%,7.56%
COc1ccccc1-c1cc(/C=C2\C(=O)Nc3ncc(Br)cc32)cc(Br)c1O,3.95%,2.55%,0.51%,1.66%,3.2%,-0.19%,5.39%,6.49%,8.56%,8.06%
OCCCNc1nccc(-c2c(-c3ccc(F)cc3)nn3cc(C(F)(F)F)ccc23)n1,0.19%,-0.95%,-4.2%,1.8%,0.99%,0.08%,1.33%,4.84%,6.21%,3.28%
